Among all 39,000 compounds or so, about 3,300 (8.5%) were called active. This is one part of a sample in which actives are shown more often than they occur.

In this experiment the test system is HepG2. The experiment can be described thus: cytotoxicity call (relative viability < 0.9). Conditions: 10 µM.
On to `Cn1cnc(S(=O)(=O)N2C[C@H](O)COC[C@H]3O[C@H](CC(=O)NC4Cc5ccccc5C4)CC[C@@H]32)c1`, for which the cytotoxicity call was “inactive”.
With `O=S(=O)(O)NC1CCCCC1` [listing 2 of 2 here], the cytotoxicity call was “active”.
As for `C[C@@H]1CN([C@@H](C)CO)C(=O)c2cccc(NS(=O)(=O)c3ccc(Cl)cc3)c2O[C@H]1CN(C)Cc1ccc(Cl)c(Cl)c1`, the entry is “inactive”; as for `CCCC#Cc1ccc2c(c1)O[C@@H](CN(C)S(=O)(=O)c1cccc(F)c1)[C@H](C)CN([C@@H](C)CO)S2(=O)=O`, “inactive”; as for `CSc1nc(C)nc2ccccc12`, “inactive”.
On to `C=CC(=O)Nc1cccc([C@@H](CCc2ccc(OC)c(OC)c2)OC(=O)[C@@H]2CCCCN2C(=O)C(=O)C(C)(C)CC)c1`, for which the cytotoxicity call was “inactive”.
Turning to `CCCCNc1ccc(C(=O)OCCN(C)C)cc1.Cl`, the cytotoxicity call is “active”.
`COc1ccc(NC(=O)Nc2ccc3c(c2)CC(=O)N([C@@H](C)CO)C[C@H](C)[C@H](CN(C)Cc2ccc(-c4ccccc4)cc2)O3)cc1`: the cytotoxicity call is “active”.
Consider `COc1ccc2c(c1)n(CCN)c(=O)n2C(=O)[C@@H]1C[C@H](C)CC[C@H]1C(C)C`, for which the cytotoxicity call was “active”.
For the compound `C[N+](C)(C)CCCCNC(=O)[C@H]1C[C@H]2C(=O)N[C@@H](CCCC[N+](C)(C)C)C(=O)N2[C@H]1c1cccc(OCCO)c1`, the cytotoxicity call was “inactive”.
Consider `C[C@H]1CN([C@@H](C)CO)S(=O)(=O)c2ccc(C#Cc3ccccc3F)cc2O[C@H]1CN(C)C(=O)Cc1ccncc1`, for which the cytotoxicity call is “inactive”.
`COCC(=O)Nc1ccc2c(c1)C(=O)N(C)[C@@H]1CC[C@H](CC(=O)N3CCc4ccccc4C3)O[C@@H]1CO2`: the cytotoxicity call was “inactive”.
The same measure for `FC(F)(F)c1nc2ccccc2[nH]1`: “inactive”; for `Cl.Cl.O=C1c2c(O)ccc(O)c2C(=O)c2c(NCCNCCO)ccc(NCCNCCO)c21`: “active”; for `C/C=C/c1cnc2c(c1)C(=O)N([C@H](C)CO)C[C@@H](C)[C@@H](CN(C)S(=O)(=O)c1ccc(OC)cc1)O2`: “inactive”.
`COc1ccc(CN(C)C[C@@H]2Oc3ccc(NC(=O)Cn4cnnn4)cc3CC(=O)N([C@@H](C)CO)C[C@@H]2C)cc1`: the cytotoxicity call is “inactive”.
Turning to `CN1C(=O)c2cc(NC(=O)c3cccs3)ccc2OC[C@H]2O[C@@H](CC(=O)NCCN3CCCCC3)CC[C@@H]21`, the cytotoxicity call was “inactive”.
On to `O=S(=O)(O)NC1CCCCC1` [listing 1 of 2 here], for which the cytotoxicity call is “inactive”.
Regarding `COc1ccc(NC(=O)Nc2cccc3c2O[C@H](CN(C)Cc2ccc(-c4ccccc4)cc2)[C@H](C)CN([C@@H](C)CO)C3=O)cc1`, the cytotoxicity call is “active”.
For the compound `C#Cc1ccc([C@@H]2C=C(C(=O)N3CCN(Cc4ccc5c(c4)OCO5)CC3)O[C@H](OCC)[C@H]2CCCO)cc1`, the cytotoxicity call was “inactive”.
